Measurements: the supplement of paper PMC7411054

How the values were obtained:
Test in all cases: phenotypically active (imaging signature differs from DMSO and reproducible) at any of 0.3-9 uM (binary (1 = active, 0 = inactive)); higher = active
Details in all cases: treatment time: 24 h
A549-ACTB-RAB5A = system: A549-ACTB-RAB5A
In short: (§1)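 Fifteen gene-edited A549, HepG2 and WPMY1 reporter lines (BFP segmentation plus GFP and RFP/FusionRed markers) were treated at 0.3, 1, 3 or 9 µM for 24 h, four wells each, then imaged live. Live-cell features per well were normalised to DMSO control wells. Deviation required ≥3 of 4 wells beyond the 95th percentile of DMSO Euclidean distances, and reproducibility required median replicate Pearson correlation above the 95th percentile of non-replicates. Phenotypic activity needed both criteria.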

A549-CANX-COX4 = system: A549-CANX-COX4
In short: as §1

A549-GM130-SQSTM1 = system: A549-GM130-SQSTM1
In short: as §1

A549-TP53BP1-CLTA = system: A549-TP53BP1-CLTA
In short: as §1

A549-TUBA1B-RELA = system: A549-TUBA1B-RELA
In short: as §1

HepG2-ACTB-RAB5A = system: HepG2-ACTB-RAB5A
In short: as §1

HepG2-CANX-COX4 = system: HepG2-CANX-COX4
In short: as §1

HepG2-GM130-SQSTM1 = system: HepG2-GM130-SQSTM1
In short: as §1

HepG2-TP53BP1-CLTA = system: HepG2-TP53BP1-CLTA
In short: as §1

HepG2-TUBA1B-RELA = system: HepG2-TUBA1B-RELA
In short: as §1

WPMY1-ACTB-RAB5A = system: WPMY1-ACTB-RAB5A
In short: as §1

WPMY1-CANX-COX4 = system: WPMY1-CANX-COX4
In short: as §1

WPMY1-GM130-SQSTM1 = system: WPMY1-GM130-SQSTM1
In short: as §1

WPMY1-TP53BP1-CLTA = system: WPMY1-TP53BP1-CLTA
In short: as §1

WPMY1-TUBA1B-RELA = system: WPMY1-TUBA1B-RELA
In short: as §1

Measured: phenotypically active

CO[C@@]12[C@H](COC(N)=O)C3=C(C(=O)C(C)=C(N)C3=O)N1C[C@@H]1N[C@@H]12 [mitomycin]
inactive: A549-ACTB-RAB5A 0 | A549-CANX-COX4 0 | A549-GM130-SQSTM1 0 | A549-TP53BP1-CLTA 0 | A549-TUBA1B-RELA 0 | HepG2-ACTB-RAB5A 0 | HepG2-CANX-COX4 0 | HepG2-GM130-SQSTM1 0 | HepG2-TP53BP1-CLTA 0 | HepG2-TUBA1B-RELA 0 | WPMY1-ACTB-RAB5A 0 | WPMY1-CANX-COX4 0 | WPMY1-GM130-SQSTM1 0 | WPMY1-TP53BP1-CLTA 0 | WPMY1-TUBA1B-RELA 0

Cn1cccc1/C=C1\C(=O)NC(=O)c2ccccc21
inactive: A549-ACTB-RAB5A 0 | A549-CANX-COX4 0 | A549-GM130-SQSTM1 0 | A549-TP53BP1-CLTA 0 | A549-TUBA1B-RELA 0 | HepG2-ACTB-RAB5A 0 | HepG2-CANX-COX4 0 | HepG2-GM130-SQSTM1 0 | HepG2-TP53BP1-CLTA 0 | HepG2-TUBA1B-RELA 0 | WPMY1-ACTB-RAB5A 0 | WPMY1-CANX-COX4 0 | WPMY1-GM130-SQSTM1 0 | WPMY1-TP53BP1-CLTA 0 | WPMY1-TUBA1B-RELA 0

CCC(=C(CC)c1ccc(O)cc1)c1ccc(O)cc1 (stereo in doubt) [diethylstilbestrol]
inactive: A549-ACTB-RAB5A 0 | A549-CANX-COX4 0 | A549-GM130-SQSTM1 0 | A549-TP53BP1-CLTA 0 | A549-TUBA1B-RELA 0 | HepG2-ACTB-RAB5A 0 | HepG2-CANX-COX4 0 | HepG2-GM130-SQSTM1 0 | HepG2-TP53BP1-CLTA 0 | HepG2-TUBA1B-RELA 0 | WPMY1-ACTB-RAB5A 0 | WPMY1-CANX-COX4 0 | WPMY1-GM130-SQSTM1 0 | WPMY1-TP53BP1-CLTA 0 | WPMY1-TUBA1B-RELA 0

C=C[C@H]1[C@H](O[C@@H]2O[C@H](CO)[C@@H](O)[C@H](O)[C@H]2O)OC=C2C(=O)NCC[C@H]21 [Bakankosine]
inactive: A549-ACTB-RAB5A 0 | A549-CANX-COX4 0 | A549-GM130-SQSTM1 0 | A549-TP53BP1-CLTA 0 | A549-TUBA1B-RELA 0 | HepG2-ACTB-RAB5A 0 | HepG2-CANX-COX4 0 | HepG2-GM130-SQSTM1 0 | HepG2-TP53BP1-CLTA 0 | HepG2-TUBA1B-RELA 0 | WPMY1-ACTB-RAB5A 0 | WPMY1-CANX-COX4 0 | WPMY1-GM130-SQSTM1 0 | WPMY1-TP53BP1-CLTA 0 | WPMY1-TUBA1B-RELA 0

NC(=O)c1cccc(N)c1 [3-Aminobenzamide]
inactive: A549-ACTB-RAB5A 0 | A549-CANX-COX4 0 | A549-GM130-SQSTM1 0 | A549-TP53BP1-CLTA 0 | A549-TUBA1B-RELA 0 | HepG2-ACTB-RAB5A 0 | HepG2-CANX-COX4 0 | HepG2-GM130-SQSTM1 0 | HepG2-TP53BP1-CLTA 0 | HepG2-TUBA1B-RELA 0 | WPMY1-ACTB-RAB5A 0 | WPMY1-CANX-COX4 0 | WPMY1-GM130-SQSTM1 0 | WPMY1-TP53BP1-CLTA 0 | WPMY1-TUBA1B-RELA 0

Cc1c(-c2cnccn2)ssc1=S [Oltipraz]
inactive: A549-ACTB-RAB5A 0 | A549-CANX-COX4 0 | A549-GM130-SQSTM1 0 | A549-TP53BP1-CLTA 0 | A549-TUBA1B-RELA 0 | HepG2-ACTB-RAB5A 0 | HepG2-CANX-COX4 0 | HepG2-GM130-SQSTM1 0 | HepG2-TP53BP1-CLTA 0 | HepG2-TUBA1B-RELA 0 | WPMY1-ACTB-RAB5A 0 | WPMY1-CANX-COX4 0 | WPMY1-GM130-SQSTM1 0 | WPMY1-TP53BP1-CLTA 0 | WPMY1-TUBA1B-RELA 0

OC[C@H]1NC[C@H](O)[C@@H](O)[C@@H]1O [1-Deoxynojirimycin]
inactive: A549-ACTB-RAB5A 0 | A549-CANX-COX4 0 | A549-GM130-SQSTM1 0 | A549-TP53BP1-CLTA 0 | A549-TUBA1B-RELA 0 | HepG2-ACTB-RAB5A 0 | HepG2-CANX-COX4 0 | HepG2-GM130-SQSTM1 0 | HepG2-TP53BP1-CLTA 0 | HepG2-TUBA1B-RELA 0 | WPMY1-ACTB-RAB5A 0 | WPMY1-CANX-COX4 0 | WPMY1-GM130-SQSTM1 0 | WPMY1-TP53BP1-CLTA 0 | WPMY1-TUBA1B-RELA 0

NC1=NCC2c3ccccc3Cc3ccccc3N12 (stereo not given) [epinastine]
inactive: A549-ACTB-RAB5A 0 | A549-CANX-COX4 0 | A549-GM130-SQSTM1 0 | A549-TP53BP1-CLTA 0 | A549-TUBA1B-RELA 0 | HepG2-ACTB-RAB5A 0 | HepG2-CANX-COX4 0 | HepG2-GM130-SQSTM1 0 | HepG2-TP53BP1-CLTA 0 | HepG2-TUBA1B-RELA 0 | WPMY1-ACTB-RAB5A 0 | WPMY1-CANX-COX4 0 | WPMY1-GM130-SQSTM1 0 | WPMY1-TP53BP1-CLTA 0 | WPMY1-TUBA1B-RELA 0

C[C@H](Cc1cc2c(c(C(N)=O)c1)N(CCCO)CC2)NCCOc1ccccc1OCC(F)(F)F [silodosin]
inactive: A549-ACTB-RAB5A 0 | A549-CANX-COX4 0 | A549-GM130-SQSTM1 0 | A549-TP53BP1-CLTA 0 | A549-TUBA1B-RELA 0 | HepG2-ACTB-RAB5A 0 | HepG2-CANX-COX4 0 | HepG2-GM130-SQSTM1 0 | HepG2-TP53BP1-CLTA 0 | HepG2-TUBA1B-RELA 0 | WPMY1-ACTB-RAB5A 0 | WPMY1-CANX-COX4 0 | WPMY1-GM130-SQSTM1 0 | WPMY1-TP53BP1-CLTA 0 | WPMY1-TUBA1B-RELA 0

O=C1CC(c2ccc(O)cc2)Oc2cc(O)cc(O)c21 (stereo not given) [Naringenine]
inactive: A549-ACTB-RAB5A 0 | A549-CANX-COX4 0 | A549-GM130-SQSTM1 0 | A549-TP53BP1-CLTA 0 | A549-TUBA1B-RELA 0 | HepG2-ACTB-RAB5A 0 | HepG2-CANX-COX4 0 | HepG2-GM130-SQSTM1 0 | HepG2-TP53BP1-CLTA 0 | HepG2-TUBA1B-RELA 0 | WPMY1-ACTB-RAB5A 0 | WPMY1-CANX-COX4 0 | WPMY1-GM130-SQSTM1 0 | WPMY1-TP53BP1-CLTA 0 | WPMY1-TUBA1B-RELA 0

CC(C)(C#N)c1cc(Cn2cncn2)cc(C(C)(C)C#N)c1 [Anastrozole]
inactive: A549-ACTB-RAB5A 0 | A549-CANX-COX4 0 | A549-GM130-SQSTM1 0 | A549-TP53BP1-CLTA 0 | A549-TUBA1B-RELA 0 | HepG2-ACTB-RAB5A 0 | HepG2-CANX-COX4 0 | HepG2-GM130-SQSTM1 0 | HepG2-TP53BP1-CLTA 0 | HepG2-TUBA1B-RELA 0 | WPMY1-ACTB-RAB5A 0 | WPMY1-CANX-COX4 0 | WPMY1-GM130-SQSTM1 0 | WPMY1-TP53BP1-CLTA 0 | WPMY1-TUBA1B-RELA 0
